# Key:
# [1] = molecular target: Mitogen-activated protein kinase 3 (Homo sapiens) (UniProt P27361); conditions: at 1 µM;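 further: values are mean percent inhibition of MAPK3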
# [2] = molecular target: SRSF protein kinase 3 (Homo sapiens) (UniProt Q9UPE1); conditions: at 0.1 µM
# [3] = molecular target: SRSF protein kinase 3 (Homo sapiens) (UniProt Q9UPE1); conditions: at 1 µM
# [4] = molecular target: Mitogen-activated protein kinase 14 (Homo sapiens) (UniProt Q16539); conditions: at 0.1 µM
# [5] = molecular target: Mitogen-activated protein kinase 14 (Homo sapiens) (UniProt Q16539); conditions: at 1 µM
# [6] = molecular target: Mitogen-activated protein kinase 11 (Homo sapiens) (UniProt Q15759); conditions: at 0.1 µM
# Chain of Mitogen-activated protein kinase 11 (Homo sapiens) (Q15759 whole entry): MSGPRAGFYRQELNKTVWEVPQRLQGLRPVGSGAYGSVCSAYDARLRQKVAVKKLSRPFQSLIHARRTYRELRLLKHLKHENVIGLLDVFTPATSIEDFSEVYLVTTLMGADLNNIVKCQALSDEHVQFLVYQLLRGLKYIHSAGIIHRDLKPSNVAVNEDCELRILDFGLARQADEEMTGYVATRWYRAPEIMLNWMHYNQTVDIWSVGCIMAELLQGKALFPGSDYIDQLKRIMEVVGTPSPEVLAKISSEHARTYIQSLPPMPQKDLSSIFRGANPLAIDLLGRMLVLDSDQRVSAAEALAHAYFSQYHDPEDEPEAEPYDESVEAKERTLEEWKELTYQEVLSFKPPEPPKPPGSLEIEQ
# [7] = molecular target: Mitogen-activated protein kinase 11 (Homo sapiens) (UniProt Q15759); conditions: at 1 µM
# [8] = molecular target: T1, Mitogen-activated protein kinase 13 (Homo sapiens) (UniProt O15264); conditions: at 0.1 µM
# T1 sequence (whole entry): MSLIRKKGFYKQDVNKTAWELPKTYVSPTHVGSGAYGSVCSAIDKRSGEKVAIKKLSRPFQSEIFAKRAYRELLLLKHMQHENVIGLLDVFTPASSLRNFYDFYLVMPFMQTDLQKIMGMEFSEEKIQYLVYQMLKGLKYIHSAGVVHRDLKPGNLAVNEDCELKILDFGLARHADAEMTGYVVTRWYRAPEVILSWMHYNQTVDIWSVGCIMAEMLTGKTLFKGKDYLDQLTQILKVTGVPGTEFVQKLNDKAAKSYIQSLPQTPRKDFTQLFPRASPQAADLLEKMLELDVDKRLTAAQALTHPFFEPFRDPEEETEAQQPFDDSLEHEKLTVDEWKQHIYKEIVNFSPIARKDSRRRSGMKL
# [9] = molecular target: T1, Mitogen-activated protein kinase 13 (Homo sapiens); conditions: at 1 µM
# [10] = molecular target: T2, Mitogen-activated protein kinase 12 (Homo sapiens) (UniProt P53778); conditions: at 0.1 µM
# T2 sequence (whole entry): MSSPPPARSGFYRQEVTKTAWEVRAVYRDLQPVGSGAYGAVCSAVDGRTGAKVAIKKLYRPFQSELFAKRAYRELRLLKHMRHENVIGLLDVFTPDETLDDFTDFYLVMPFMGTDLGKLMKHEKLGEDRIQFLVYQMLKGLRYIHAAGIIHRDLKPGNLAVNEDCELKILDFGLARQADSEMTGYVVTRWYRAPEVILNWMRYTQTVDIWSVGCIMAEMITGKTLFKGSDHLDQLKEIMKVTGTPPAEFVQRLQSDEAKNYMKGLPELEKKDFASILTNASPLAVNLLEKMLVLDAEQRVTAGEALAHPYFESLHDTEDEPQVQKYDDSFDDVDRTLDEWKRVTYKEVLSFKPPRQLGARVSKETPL
# [11] = molecular target: T2, Mitogen-activated protein kinase 12 (Homo sapiens); conditions: at 1 µM
# [12] = molecular target: SRSF protein kinase 1 (Homo sapiens) (UniProt Q96SB4); conditions: at 0.1 µM
# Chain of SRSF protein kinase 1 (Homo sapiens) (Q96SB4 whole entry, canonical isoform): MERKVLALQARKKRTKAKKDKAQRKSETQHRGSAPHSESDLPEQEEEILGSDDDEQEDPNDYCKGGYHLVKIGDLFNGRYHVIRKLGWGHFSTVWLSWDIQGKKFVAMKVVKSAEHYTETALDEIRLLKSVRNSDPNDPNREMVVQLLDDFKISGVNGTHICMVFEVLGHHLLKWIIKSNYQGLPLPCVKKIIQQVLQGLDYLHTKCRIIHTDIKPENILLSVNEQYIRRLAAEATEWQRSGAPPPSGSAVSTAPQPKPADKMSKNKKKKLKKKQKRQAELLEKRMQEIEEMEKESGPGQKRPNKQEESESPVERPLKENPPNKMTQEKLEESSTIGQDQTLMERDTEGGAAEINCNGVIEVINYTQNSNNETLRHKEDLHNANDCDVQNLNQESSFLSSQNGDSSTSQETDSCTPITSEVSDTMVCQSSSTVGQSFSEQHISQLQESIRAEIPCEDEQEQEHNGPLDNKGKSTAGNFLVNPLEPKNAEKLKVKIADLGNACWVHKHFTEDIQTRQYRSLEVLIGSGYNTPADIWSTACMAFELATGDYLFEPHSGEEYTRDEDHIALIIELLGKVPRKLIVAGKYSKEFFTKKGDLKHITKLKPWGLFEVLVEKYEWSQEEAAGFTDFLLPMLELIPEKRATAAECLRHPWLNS
# [13] = molecular target: SRSF protein kinase 1 (Homo sapiens) (UniProt Q96SB4); conditions: at 1 µM
# [14] = molecular target: Phosphatidylinositol 4,5-bisphosphate 3-kinase catalytic subunit alpha isoform (Homo sapiens) (UniProt P42336); conditions: at 0.1 µM
# Chain of Phosphatidylinositol 4,5-bisphosphate 3-kinase catalytic subunit alpha isoform (Homo sapiens) (P42336 whole entry, canonical isoform): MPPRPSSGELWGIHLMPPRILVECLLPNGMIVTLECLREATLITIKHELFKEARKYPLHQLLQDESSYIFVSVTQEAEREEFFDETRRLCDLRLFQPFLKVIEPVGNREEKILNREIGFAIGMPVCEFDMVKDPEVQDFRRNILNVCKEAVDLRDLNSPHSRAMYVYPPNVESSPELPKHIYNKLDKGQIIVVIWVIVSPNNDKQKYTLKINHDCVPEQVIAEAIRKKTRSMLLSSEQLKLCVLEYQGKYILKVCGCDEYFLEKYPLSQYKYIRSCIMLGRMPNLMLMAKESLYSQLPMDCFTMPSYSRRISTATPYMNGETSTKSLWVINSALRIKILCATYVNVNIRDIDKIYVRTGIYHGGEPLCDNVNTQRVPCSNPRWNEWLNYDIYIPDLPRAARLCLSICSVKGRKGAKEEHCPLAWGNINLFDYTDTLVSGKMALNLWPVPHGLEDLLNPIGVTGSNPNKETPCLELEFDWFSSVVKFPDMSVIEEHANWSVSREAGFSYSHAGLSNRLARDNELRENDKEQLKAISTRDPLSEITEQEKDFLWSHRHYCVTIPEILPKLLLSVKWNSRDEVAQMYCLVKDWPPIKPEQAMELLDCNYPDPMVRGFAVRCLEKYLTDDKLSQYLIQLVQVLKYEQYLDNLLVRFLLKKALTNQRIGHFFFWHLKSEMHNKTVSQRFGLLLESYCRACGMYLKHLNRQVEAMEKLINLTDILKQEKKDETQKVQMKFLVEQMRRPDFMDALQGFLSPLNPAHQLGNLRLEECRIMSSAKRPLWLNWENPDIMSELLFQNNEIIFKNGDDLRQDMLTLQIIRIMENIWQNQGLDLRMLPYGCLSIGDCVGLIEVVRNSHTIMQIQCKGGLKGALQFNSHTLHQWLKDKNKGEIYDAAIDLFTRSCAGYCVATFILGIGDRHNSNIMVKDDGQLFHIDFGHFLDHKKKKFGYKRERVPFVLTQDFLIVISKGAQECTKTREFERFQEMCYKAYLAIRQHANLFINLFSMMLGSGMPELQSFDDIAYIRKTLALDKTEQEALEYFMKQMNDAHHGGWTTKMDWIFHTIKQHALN
# [15] = molecular target: Phosphatidylinositol 4,5-bisphosphate 3-kinase catalytic subunit alpha isoform (Homo sapiens) (UniProt P42336); conditions: at 1 µM
# [16] = molecular target: T3, Phosphatidylinositol 4,5-bisphosphate 3-kinase catalytic subunit delta isoform (Homo sapiens) (UniProt O00329); conditions: at 0.1 µM
# T3 sequence (whole entry): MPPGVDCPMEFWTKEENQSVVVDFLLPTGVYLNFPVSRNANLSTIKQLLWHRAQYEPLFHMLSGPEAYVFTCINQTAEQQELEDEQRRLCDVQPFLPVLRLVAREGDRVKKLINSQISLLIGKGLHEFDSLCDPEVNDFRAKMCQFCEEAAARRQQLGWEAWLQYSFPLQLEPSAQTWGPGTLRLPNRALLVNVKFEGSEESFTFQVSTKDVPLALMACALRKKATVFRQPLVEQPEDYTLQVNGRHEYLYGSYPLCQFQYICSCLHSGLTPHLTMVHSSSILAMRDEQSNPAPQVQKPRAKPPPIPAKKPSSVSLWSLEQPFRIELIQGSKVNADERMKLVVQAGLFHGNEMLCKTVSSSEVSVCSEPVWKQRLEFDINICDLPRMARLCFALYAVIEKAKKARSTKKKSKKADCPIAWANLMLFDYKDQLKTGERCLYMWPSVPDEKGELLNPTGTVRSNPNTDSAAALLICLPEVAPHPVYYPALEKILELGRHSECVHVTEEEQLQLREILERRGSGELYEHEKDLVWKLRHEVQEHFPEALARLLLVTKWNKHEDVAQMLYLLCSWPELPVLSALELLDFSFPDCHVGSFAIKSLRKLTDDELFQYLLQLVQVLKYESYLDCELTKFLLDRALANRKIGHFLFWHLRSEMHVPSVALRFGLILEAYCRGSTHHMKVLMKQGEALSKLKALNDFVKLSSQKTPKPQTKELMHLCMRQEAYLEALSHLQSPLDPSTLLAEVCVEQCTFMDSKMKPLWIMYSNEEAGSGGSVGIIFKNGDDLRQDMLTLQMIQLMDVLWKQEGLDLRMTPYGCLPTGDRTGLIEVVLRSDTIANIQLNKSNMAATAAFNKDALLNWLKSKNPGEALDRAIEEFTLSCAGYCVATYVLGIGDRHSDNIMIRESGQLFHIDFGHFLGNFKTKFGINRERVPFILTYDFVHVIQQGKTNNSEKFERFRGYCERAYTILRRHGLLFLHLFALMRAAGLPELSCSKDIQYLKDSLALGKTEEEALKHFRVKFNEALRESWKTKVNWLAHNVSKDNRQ
# [17] = molecular target: T3, Phosphatidylinositol 4,5-bisphosphate 3-kinase catalytic subunit delta isoform (Homo sapiens); conditions: at 1 µM
# [18] = molecular target: Phosphatidylinositol 4-kinase beta (Homo sapiens) (UniProt Q9UBF8); conditions: at 0.1 µM
# Chain of Phosphatidylinositol 4-kinase beta (Homo sapiens) (Q9UBF8 2-816 limits assumed): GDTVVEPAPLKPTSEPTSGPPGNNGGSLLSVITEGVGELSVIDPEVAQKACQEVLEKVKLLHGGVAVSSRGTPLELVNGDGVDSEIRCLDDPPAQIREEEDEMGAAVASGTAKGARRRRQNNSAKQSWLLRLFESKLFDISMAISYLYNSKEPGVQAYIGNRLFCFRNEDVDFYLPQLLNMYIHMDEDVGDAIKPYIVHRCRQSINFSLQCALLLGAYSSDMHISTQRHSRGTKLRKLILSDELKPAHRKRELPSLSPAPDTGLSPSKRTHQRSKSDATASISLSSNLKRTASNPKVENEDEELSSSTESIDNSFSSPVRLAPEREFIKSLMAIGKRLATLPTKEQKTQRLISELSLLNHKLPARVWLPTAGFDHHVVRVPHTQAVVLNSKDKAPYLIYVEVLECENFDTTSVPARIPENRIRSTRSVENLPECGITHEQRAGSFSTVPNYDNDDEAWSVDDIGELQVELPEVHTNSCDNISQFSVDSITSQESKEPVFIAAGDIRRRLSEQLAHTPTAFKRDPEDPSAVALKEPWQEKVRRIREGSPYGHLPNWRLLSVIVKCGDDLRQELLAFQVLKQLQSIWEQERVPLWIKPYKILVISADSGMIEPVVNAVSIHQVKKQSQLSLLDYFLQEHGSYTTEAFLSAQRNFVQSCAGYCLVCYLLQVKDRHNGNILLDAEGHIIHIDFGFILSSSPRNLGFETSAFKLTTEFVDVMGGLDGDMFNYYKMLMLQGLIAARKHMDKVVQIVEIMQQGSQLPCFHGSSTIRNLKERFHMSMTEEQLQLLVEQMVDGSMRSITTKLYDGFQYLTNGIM
# [19] = molecular target: Phosphatidylinositol 4-kinase beta (Homo sapiens) (UniProt Q9UBF8); conditions: at 1 µM
# [20] = molecular target: Sphingosine kinase 1 (Homo sapiens) (UniProt Q9NYA1); conditions: at 0.1 µM;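 further: mean percent inhibition of SPHK1 activity, measured within the GSK PKIS screening panel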
# Chain of Sphingosine kinase 1 (Homo sapiens) (Q9NYA1 whole entry): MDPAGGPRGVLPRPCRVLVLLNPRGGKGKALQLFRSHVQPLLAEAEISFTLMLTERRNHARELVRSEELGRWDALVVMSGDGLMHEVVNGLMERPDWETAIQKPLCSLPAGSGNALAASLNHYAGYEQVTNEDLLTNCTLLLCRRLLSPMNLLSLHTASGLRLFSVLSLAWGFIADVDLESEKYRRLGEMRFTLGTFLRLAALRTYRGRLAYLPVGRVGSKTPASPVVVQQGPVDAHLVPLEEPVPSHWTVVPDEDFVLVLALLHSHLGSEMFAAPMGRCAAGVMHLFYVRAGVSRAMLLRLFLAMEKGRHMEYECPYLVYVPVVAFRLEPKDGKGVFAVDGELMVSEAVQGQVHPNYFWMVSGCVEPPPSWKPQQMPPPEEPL
# Chain of SRSF protein kinase 3 (Homo sapiens) (Q9UPE1 whole entry): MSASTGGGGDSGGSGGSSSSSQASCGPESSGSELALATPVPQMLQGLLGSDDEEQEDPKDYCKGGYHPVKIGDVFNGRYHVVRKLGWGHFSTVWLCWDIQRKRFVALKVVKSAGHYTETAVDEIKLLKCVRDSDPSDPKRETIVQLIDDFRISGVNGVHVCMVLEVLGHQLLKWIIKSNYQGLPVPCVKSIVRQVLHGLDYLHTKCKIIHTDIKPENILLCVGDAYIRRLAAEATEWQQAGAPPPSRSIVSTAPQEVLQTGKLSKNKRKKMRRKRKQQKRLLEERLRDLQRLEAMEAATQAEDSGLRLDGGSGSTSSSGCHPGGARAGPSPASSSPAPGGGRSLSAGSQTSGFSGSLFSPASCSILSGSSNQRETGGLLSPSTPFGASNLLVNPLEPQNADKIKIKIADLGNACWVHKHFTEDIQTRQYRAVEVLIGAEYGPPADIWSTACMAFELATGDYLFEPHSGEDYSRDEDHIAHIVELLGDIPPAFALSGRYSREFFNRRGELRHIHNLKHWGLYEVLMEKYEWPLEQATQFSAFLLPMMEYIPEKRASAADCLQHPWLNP
# Chain of Mitogen-activated protein kinase 14 (Homo sapiens) (Q16539 whole entry): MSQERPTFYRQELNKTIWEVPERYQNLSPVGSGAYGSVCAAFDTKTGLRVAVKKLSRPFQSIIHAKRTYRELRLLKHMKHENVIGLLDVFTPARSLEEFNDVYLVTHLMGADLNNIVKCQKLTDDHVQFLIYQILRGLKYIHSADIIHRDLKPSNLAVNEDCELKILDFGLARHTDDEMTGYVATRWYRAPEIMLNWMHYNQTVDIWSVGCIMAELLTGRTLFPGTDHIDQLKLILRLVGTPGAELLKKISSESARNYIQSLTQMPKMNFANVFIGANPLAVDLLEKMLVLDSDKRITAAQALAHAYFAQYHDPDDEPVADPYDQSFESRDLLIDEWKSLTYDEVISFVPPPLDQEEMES
# Chain of Mitogen-activated protein kinase 3 (Homo sapiens) (P27361 whole entry): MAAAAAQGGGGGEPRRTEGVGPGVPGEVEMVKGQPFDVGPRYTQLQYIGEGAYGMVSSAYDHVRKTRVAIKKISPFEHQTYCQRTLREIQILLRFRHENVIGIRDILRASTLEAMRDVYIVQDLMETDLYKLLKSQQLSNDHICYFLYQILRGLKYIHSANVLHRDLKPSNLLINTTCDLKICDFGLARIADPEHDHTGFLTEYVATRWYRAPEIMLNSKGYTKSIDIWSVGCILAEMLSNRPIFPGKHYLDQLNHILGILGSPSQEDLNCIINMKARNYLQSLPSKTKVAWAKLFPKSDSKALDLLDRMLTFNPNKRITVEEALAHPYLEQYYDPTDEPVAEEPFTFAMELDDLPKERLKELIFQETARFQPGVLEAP
Compound,inhibition [1] [%],inhibition [2] [%],inhibition [3] [%],inhibition [4] [%],inhibition [5] [%],inhibition [6] [%],inhibition [7] [%],inhibition [8] [%],inhibition [9] [%],inhibition [10] [%],inhibition [11] [%],inhibition [12] [%],inhibition [13] [%],inhibition [14] [%],inhibition [15] [%],inhibition [16] [%],inhibition [17] [%],inhibition [18] [%],inhibition [19] [%],inhibition [20] [%]
O=C(Nc1n[nH]c2nc(-c3ccco3)c(Br)cc12)C1CC1,2.64,-0.09,-0.41,2.53,6.49,3.09,3.71,1.46,2.57,2.55,2.11,-4.07,-5.19,5.44,4.94,2.6,3.08,0.77,5.14,0.46
Fc1cccc(COc2ccc(Nc3ncnc4cc(-c5ccc[nH]5)sc34)cc2Cl)c1,1.55,-2.27,-1.34,1.24,4.89,0.23,-0.16,1.98,2.15,4.35,2.1,-1.71,-1.58,3.58,10.8,2.77,9.44,-8.05,2.94,1.48
COc1cc2ncn(-c3cc(O[C@H](C)c4ccccc4Cl)c(C(N)=O)s3)c2cc1OC,4.54,-0.2,8.42,5.73,6.35,3.71,4.9,2.38,3.77,2.99,3.72,0.35,7.77,7.21,36.1,13.6,59.9,2.43,-0.59,1.83
Cc1ccc(C(=O)NC2CCCCC2)cc1-c1ccc(C(=O)NCC2CC2)cc1,0.88,1.95,0.5,5.36,17.4,4.59,14.2,1.77,2.53,-0.98,1.27,-2.04,-2.48,1.35,-0.53,1.89,1.33,3.97,-5.9,-7.61
NC(=O)c1cccc(Nc2nccc(Nc3cccc4[nH]ncc34)n2)c1,1.82,0.19,3.95,4.23,2.87,-1.99,3.32,-0.37,1.26,-1.53,1.3,1.99,2.55,-1.08,6.41,1.39,10.7,4.75,10.2,-1.36
NCc1ccc(-c2nc(-c3ccc(Cl)c(O)c3)c(-c3ccncc3)[nH]2)cc1,0.95,-2.12,-2.01,41,77.1,13.6,54,-0.52,1.79,-0.97,2.04,-1.76,-4.18,-0.47,3.94,0.9,6.6,-3.9,-2.79,2.55
[O-][S+]1CCN(Cc2ccc(-c3ccc4ncnc(Nc5ccc(OCc6ccccc6)c(F)c5)c4c3)o2)CC1,-0.07,-1.09,-1.23,1.59,8.77,3.66,6.24,-1.08,3.34,0.27,2.56,-2.36,-4.42,1.82,3.14,2.61,5.44,-0.3,-1.35,-0.6
Cc1ccc(NC(=O)c2ccnc(N3CCCC3)c2)cc1-c1ccc(C(=O)NCC2CC2)cc1,3.65,-0.5,-0.3,38.3,79.6,40.9,78.9,3.45,5.79,4.49,4.14,-2.03,-3.61,4.02,14.5,3.4,14.4,-4.29,-0.13,-0.32
CS(=O)(=O)CCNCc1ccc(-c2ccc3ncnc(Nc4ccc(OCc5ccccc5)c(Cl)c4)c3c2)o1,0.5,2.57,4.72,-0.17,3.25,-1.17,0.8,0.47,2.09,1.33,6.3,-1.42,1.52,-1.12,-0.19,-2.16,-1.17,-0.03,3.61,1.23
Nc1nc(-c2ccccn2)c(-c2ccc3ncccc3n2)s1,1.04,0.57,0.83,-0.64,6.59,1.28,3.29,2.8,5.95,-0.21,1.76,-1.15,-0.55,4.05,5.74,2.87,3.05,4.8,0.96,-1.16
O=C1NC(=O)C(N2CCc3ccccc32)=C1c1ccc(Cl)cc1,2.62,1.04,-0.52,3.97,8.43,5.07,4.84,1.06,5.95,3.98,3.35,-1.77,-3.78,4.21,6.29,3.6,5.56,-1.76,-1.34,
NS(=O)(=O)c1ccc(N/N=C2\C(=O)Nc3ccc(C(=O)NCCc4c[nH]cn4)cc32)cc1,7.89,1.31,-0.05,5.71,8.13,3.37,6.34,-1.15,4.35,4.17,2.64,-1.35,-0.63,2.2,4.76,1.71,2.03,-6.38,-1.44,-1.35
COc1ccccc1Nc1ncc(-c2ccccc2)o1,5.55,-1.49,1.35,10.4,11,4.31,7.08,5.83,4.74,4.14,4.08,-4.21,-2.61,5.32,6.11,0.95,2.27,-0.97,0.94,0
